Source: PubChem BioAssay (Sanford-Burnham Center for Chemical Genomics)
Hits are enriched below; roughly 4% of the tested compounds scored in any of these assays.
CF NFkB inh = cystic fibrosis NF-kB activation inhibition; KKLEB NF-kB-GFP reporter, PAF-induced, GFP fluorescence overnight; actives 0.86% (n = 360,000); inhibition, % at 5 µM;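 active means at least 50% inhibition at 5 µM, scaled per plate between neutral and stimulator controls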;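 further: PAF is a Pseudomonas aeruginosa culture filtrate used as stimulus; plate controls were PAF-stimulated DMSO wells for no effect and unstimulated DMSO wells for full effect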
HIF-2a block = blocks HIF-2a reporter activity | 786-0 RCC cells HIF-2a reporter, luciferase luminescence, overnight | inhibition, % at 18.8 µM | actives 0.72% (n = 360,000);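 active means inhibition of the luminescence signal of 40% or more relative to plate controls, in a single-dose primary screen at 18.75 µM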
TROY signal inh = blocks TROY-dependent signaling in reporter cells; Q293 LMP1-TROYcd NF-kB luciferase reporter, 4 h; inhibition, % at 10 µM; actives 0.98% (n = 360,000);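 active means compounds whose plate-normalised and pattern-corrected inhibition of the luciferase reporter signal at the single screening dose is 50% or more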
KKLEB tox = counter-screen for CF NF-kB inhibitors: cytotoxicity; KKLEB CF airway cells viability, ATPlite luminescence, overnight; stronger effect = lower value; cells stimulated with P. aeruginosa culture filtrate; activity change (cytotoxicity), % at 5 µM; actives 0.36% (n = 360,000);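 active means corrected activity change at or below -50% at 5 µM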
TWEAK Fn14 block = TWEAK-Fn14 signaling inhibition; TWEAK-stimulated Fn14 reporter cells, luciferase luminescence, 8 h; inhibition, % at 10 µM; actives 2% (n = 360,000); AID 1159606; in the data active means inhibition above about 50%
Peg3 prom inh = reduces Peg3 promoter-driven luciferase expression in HeLa; actives 1.7% (n = 360,000); HeLa PEG-Prom luciferase reporter, luminescence, overnight; inhibition, % at 20 µM;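 active means inhibition of at least 50% at 20 µM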
* hit, by the source's call; · = not tested or not shown.

SMILES | CF NFkB inh | HIF-2a block | TROY signal inh | KKLEB tox | TWEAK Fn14 block | Peg3 prom inh
Cc1cc(CNC(=O)COc2cc(F)ccc2[N+](=O)[O-])c2ccccc2n1 | 10 | 28 | 7 | 0 | 77* | 23
COc1ccc(S(=O)(=O)Nc2cccc(S(=O)(=O)N3CCCCCC3)c2)cc1 | 0 | 5 | 20 | -6 | 5 | 10
CCc1nc2ccc(C(=O)NCCCN(C)C)cn2c1N(C)CCCc1ccccc1 | 8 | 0 | -14 | -10 | -26 | 53*
CCC(=O)/C=C1/Sc2ccccc2N1CC | 2 | -7 | -7 | 13 | 16 | -7
O=C1C=C(O)c2c(O)cc(O)c(O)c2C1=O | 18 | 10 | 6 | -23 | 70* | 8
COc1cc2cc(NC(C)=O)cc(NCc3ccccc3)c2cc1OC | -20 | 14 | 59* | 2 | -6 | 12
CC(=O)Nc1cccc(N)c1 | -2 | 2 | -13 | 2 | 3 | -11
COc1cc(/C=N/NC(=Nc2ccc(C)cc2)c2nc3ccccc3s2)ccc1O | -16 | 73* | 88* | -12 | 107* | 72*
CCN(CC)c1ccc2cc(-c3nnc(-c4ccccc4)o3)c(=O)oc2c1 | -109 | -204 | 44 | 13 | 67* | -195
Cc1ccc(NC(=O)CSc2nsc(SCC(=O)Nc3ccc(C)cc3C)c2C#N)c(C)c1 | -2 | 2 | 7 | -8 | -45 | 77*
Cc1ccc(Cc2c(C)c(C#N)c3[nH]c4ccccc4n3c2=O)cc1 | 50 | -8 | 60* | -41 | 61* | 36
Cc1ccc(NC(=O)/C(=C/c2cccc([N+](=O)[O-])c2)NC(=O)C2CCCCC2)c(C)c1 | -10 | 12 | 4 | -2 | -18 | 59*
N#Cc1nc2ccccc2n1OCc1ccccc1 | 12 | -11 | 27 | -11 | 23 | -25
C=CCN(C(=O)CSc1nc2ccsc2c(=O)n1Cc1ccccn1)c1ccccc1 | -28 | -82 | -15 | 22 | -4 | -47
CCCC(=O)Nc1cnc(NC(=O)c2cccc(F)c2)cc1C | -3 | -70 | 29 | 2 | 66* | -47
Cc1ccc(C(=O)NC(=C(Cl)Cl)S(=O)(=O)c2ccc(Cl)cc2)cc1 | 8 | 40 | 27 | -12 | 93* | 58*
CC1(c2ccc([N+](=O)[O-])cc2)NC(=O)N(CC(=O)Nc2cccnc2Cl)C1=O (centres undefined) | 1 | 9 | -9 | -11 | -4 | 5
COc1ccc(-c2csc(NC(=O)CSc3nc(SC)ns3)n2)cc1 | 6 | -131 | 54* | 4 | 69* | -93
COCCN1C[C@@H](CO)O[C@@H](n2cnc3c(NCc4ccco4)ncnc32)C1 | -31 | 12 | 0 | -12 | -24 | 10
Cc1cc(Br)c2[nH]cc(CCNC(=O)c3ccco3)c2c1 | -19 | -21 | -34 | -7 | -2 | -17
O=C(Nc1ccn(Cc2ccccc2F)n1)c1ccc(COc2ccccc2Cl)cc1 | -13 | -70 | 53* | 7 | 62* | 22
O[C@H]1CN(CC2CCCCC2)[C@@H](c2ccc(Cl)cc2)C[C@@H]1n1cc(C2CC2)nn1 | 10 | -29 | 52* | 16 | 30 | 3
Cc1cc2c(=Cc3ccc(N(C)C)cc3)c3ccccc3n2[n+]1C | -132 | 69* | 41 | 7 | 67* | 97*
COc1ccc(C(=O)N2CCN(Cc3ccccc3)CC2)cc1[N+](=O)[O-] | -6 | 3 | 16 | -1 | -2 | 20
O=C(NCCNC(=O)c1ccco1)c1cccc(F)c1 | -8 | 6 | 52* | 5 | -2 | -2
SMILES | CF NFkB inh | HIF-2a block | TROY signal inh | KKLEB tox | TWEAK Fn14 block | Peg3 prom inh
Cc1ccc(NC(=O)COc2ccccc2C(N)=O)cc1S(=O)(=O)N1CCCCCC1 | 20 | -12 | 44 | -14 | 58* | 13
Cc1cc(C(=O)COC(=O)c2ccc(Cl)c(S(N)(=O)=O)c2)c(C)n1CC1CCCO1 (centres undefined) | 5 | -92 | 72* | -2 | 64* | -197
CC1CC2C3CCC4=CC(=O)C=CC4(C)C3(F)C(O)CC2(C)C1(O)C(=O)CO (centres undefined) | 77* | 25 | 28 | 49 | 2 | 5
O=C(Nc1ccc(NC(=O)C2CC2)nc1)c1ccccn1 | 2 | -23 | 13 | 8 | 62* | -34
O=C(Nc1ccc([N+](=O)[O-])cc1)N1CCN(C(=O)C2CCCO2)CC1 (centres undefined) | 12 | 6 | -4 | -1 | -5 | -1
CCOC(=O)c1c(C)oc2c1c(C(c1cccnc1)N1CCOCC1)c(O)c1ccccc12 (centres undefined) | 30 | 32 | -9 | -7 | 98* | -161
N#Cc1ccccc1NC(=O)COC(=O)CCc1ccccc1 | 0 | 12 | -2 | -3 | -14 | 6
CN(C)/C=N/C(=S)Nc1ccc(Cl)c(Cl)c1 | 5 | -180 | -23 | -4 | -3 | -164
COc1ccc(CC(=O)Nc2cc(S(=O)(=O)N3CCCCC3)ccc2OC(C)C)cc1OC | -6 | 22 | 7 | 6 | 22 | 9
C(=N\Nc1nc2ccccc2[nH]1)/c1ccncc1 | 17 | -194 | 59* | 10 | 44 | -195
O=C1CC(c2ccccc2)CC(O)=C1C=NCc1ccc(Cl)c(Cl)c1 (centres undefined) | -5 | 6 | · | 2 | 76* | 15
Cc1ccc2c(C(=O)CN3CCSCC3)c(C)[nH]c2c1 | 13 | -14 | 0 | -14 | 5 | -10
Cc1cc(-c2ccc(C)c(S(=O)(=O)NCc3ccc(Br)cc3)c2)on1 | 40 | 24 | 32 | 6 | 65* | 21
CC(=O)Nc1ccc(S(=O)(=O)c2cc(O)ccc2O)cc1 | 5 | 14 | -3 | -5 | -13 | 10
CCCCN(CCCC)S(=O)(=O)c1ccc(NC(=O)Cc2cccs2)cc1 | 8 | 11 | 51* | -1 | 6 | 30
O=C1c2cccc3cccc(c23)C(=O)N1CCN1CCN(CC(O)COc2ccc3ccccc3c2)CC1 (centres undefined) | -17 | -14 | -2 | -15 | 6 | 79*
CC(C)C(=NO)c1ccccc1 | -2 | 14 | -14 | -1 | 3 | 7
Cc1cccc(C(=O)N2CCC(c3nc(-c4ccc(S(=O)(=O)N5CCOCC5)cc4)no3)CC2)c1 | 5 | 6 | 12 | -5 | 2 | 34
CCOC(=O)Nc1oc2ccccc2c(=O)c1C | 6 | 14 | -14 | -10 | 5 | 11
